According to PubChem BioAssay AID1159537 (DiRusso Lab, Biochemistry Department, University of Nebraska, 2015):
Screen size: about 44,000 compounds; about 370 (0.84%) were called active. The rule behind the calls is not given here. Many of the other results were omitted from the sample, so actives are more common in it than they were.

assay: compounds raising algal triacylglycerol storage – qHTS, Chlamydomonas reinhardtii, primary screen (AID 1159537); settings: Chlamydomonas reinhardtii TAG, Nile Red fluorescence, 72 h;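 note: hits raise Nile Red signal meaning more stored TAG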

| SMILES | outcome |
| --- | --- |
| COc1ccccc1N1CCN(Cc2cccc([N+](=O)[O-])c2)CC1 | inactive |
| CCN(CC)CCNc1ccc([N+](=O)[O-])c2cccnc12 | inactive [screened at 10 µM (by protocol)] |
| CCN(CC)CC#CCOc1ccccc1 | active [screened at 10 µM (by protocol)] |
| CCN1CCN(CC2=CC[C@H]3C[C@@H]2C3(C)C)CC1 | inactive [screened at 10 µM (by protocol)] |
| Cc1ccc(C)c(N2CCN(Cc3ccc([N+](=O)[O-])cc3)CC2)c1 | active |
| Cc1cccc(OCC(=O)N2CCN(Cc3ccccc3)CC2)c1C | inactive [screened at 10 µM (by protocol)] |
| O=c1cccc2n1CC1CC2CN(c2nc(N3CCOCC3)nc(N3CCOCC3)n2)C1 (stereo not given) | inactive |
| CN1CCN(Cc2cc(Br)cs2)CC1 | inactive [screened at 10 µM (by protocol)] |
| CN1CCCN(CC2=CC[C@H]3C[C@@H]2C3(C)C)CC1 | active [screened at 10 µM (by protocol)] |
| Fc1cccc(Cl)c1CN1CCN(c2ccccc2)CC1 | inactive |
| O=[N+]([O-])c1ccc(CN2CCN(c3cccc(Cl)c3)CC2)cc1 | inactive |
| O=C(Nc1cccc(OC(=O)N2CCCCC2)c1)N1CCOCC1 | inactive |
| N#CC(/C=C/c1ccccc1)N1CCOCC1 (stereo not given) | inactive |
| CCC1(c2ccccc2)C(=O)NC(=O)N(C)C1=O (stereo not given) | inactive |
| Nc1ccc(-c2ccc(N)c(N)c2)cc1N | inactive [screened at 10 µM (by protocol)] |
